Reference: PubChem BioAssay (NCI)
The panel holds about 83,000 compounds, 20% with a hit somewhere; the sample as a whole holds those more often.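 Activity criterion: percent growth below 10, measured after cells in 96-well plates were exposed to a single compound concentration for 48 hours.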 Values without a mark were called inactive. The source made the active and inactive calls.

Legend:
Assay in all cases: NCI-60 one-dose screen, 48 h (100 = growth as untreated, 0 = no growth, -100 = all killed)
[1] = tested on: DU-145 prostate; settings: 10 µM unless noted
[2] = tested on: MALME-3M melanoma; settings: 10 µM unless noted
[3] = tested on: MDA-MB-231 breast; settings: 10 µM unless noted
[4] = tested on: RXF 393 renal; settings: 10 µM unless noted
[5] = tested on: SF-268 CNS; settings: 10 µM unless noted
[6] = tested on: SF-295 CNS; settings: 10 µM unless noted
[7] = tested on: SF-539 CNS; settings: 10 µM unless noted
[8] = tested on: M14 melanoma; settings: 10 µM unless noted
[9] = tested on: HCT-15 colon; settings: 10 µM unless noted
[10] = tested on: HT29 colon; settings: 10 µM unless noted
[11] = tested on: SNB-75 CNS; settings: 10 µM unless noted
[12] = tested on: SNB-19 CNS; settings: 10 µM unless noted
[13] = tested on: U251 CNS; settings: 10 µM unless noted
[14] = tested on: PC-3 prostate; settings: 10 µM unless noted
[15] = tested on: SK-MEL-5 melanoma; settings: 10 µM unless noted
[16] = tested on: UACC-62 melanoma; settings: 10 µM unless noted
[17] = tested on: LOX IMVI melanoma; settings: 10 µM unless noted
[18] = tested on: SK-MEL-28 melanoma; settings: 10 µM unless noted
[19] = tested on: UACC-257 melanoma; settings: 10 µM

Row | Compound | growth [1] | growth [2] | growth [3] | growth [4] | growth [5] | growth [6] | growth [7] | growth [8] | growth [9] | growth [10] | growth [11] | growth [12] | growth [13] | growth [14] | growth [15] | growth [16] | growth [17] | growth [18] | growth [19]
1 | CCOC(=O)CC(=O)CSC1=NC2C(NN1)N(C)C(=O)N2C (stereo not drawn) | 90.2% | 61.6% | 75.3% | 105% | 99.4% | 102% | 91.5% | 81.3% | 63% | 62.9% | 99% | 97.4% | 98.6% | 89.4% | 99.6% | 89.4% | 92.9% | 89.3% | –
2 | Cc1cc(=O)n2nc(-c3c[nH]c4ccccc34)sc2n1 | 107% | 85% | 90.6% | 105% | 102% | 103% | 92.7% | 107% | 93.5% | 107% | – | 97.3% | 94.2% | 98.3% | 98.5% | – | 95.7% | 96.5% | –
3 | COc1ccc(/C(C)=C(\c2ccc(Cl)cc2)c2ccc(OCCN)cc2)cc1 | 87.2% | 83% | 67.1% | 68.3% | 89.4% | 103% | 90% | 81.4% | 40.5% | – | 88.9% | 87.8% | 61.9% | 78.9% | 96.7% | 98.5% | 0.915% (active) | 86.1% | 94.7%
4 | CS(=O)(=O)c1nccc(-c2c(-c3ccc(F)c(OCCc4ccc(F)cc4)c3)nc3sccn23)n1 | -91.6% (active) | 91.7% | 1.19% (active) | 77.7% | 82.8% | 89% | 76.3% | 83.9% | -0.659% (active) | 7.43% (active) | 67.8% | 0.358% (active) | 71.4% | – | 92.1% | 57.9% | 51.5% | -71.5% (active) | -81.4% (active)
5 | COc1ccc(-c2no[n+]([O-])c2Nc2ccccc2Br)cc1 | 106% | 88% | 81.5% | 102% | 92.4% | 106% | 93.9% | 89.3% | 97.1% | 119% | 92% | 89.5% | 95% | 76.8% | 93.5% | 71.6% | 95.6% | 99.8% | –
6 | Cn1cc(-c2nn3cc(-c4cccnc4)nc3s2)c2cc(F)ccc21 | 98.1% | 70.3% | 67% | 103% | 112% | 92.5% | 80.3% | 84.8% | 60% | 67.1% | 86.9% | 84.7% | 96.8% | 79.4% | 94.3% | 62.2% | 85.7% | 81.7% | –
7 | O=c1cc(-c2ccccc2)nc2sc(-c3c[nH]c4ccc(F)cc34)nn12 | 63.3% | 21.9% | 51.8% | 40.5% | 82.9% | 82.9% | 68% | 63.5% | 67.8% | 73.2% | -37.9% (active) | 77.5% | 57.9% | 64.9% | 69.8% | 68.1% | 72% | 67.7% | –
8 | COc1cnc2c(c1)C(=O)c1c-2n(CCCn2ccnc2)c(=O)c2cc(OC)c(OC)cc12 | -2.47% (active) | -51.4% (active) | -0.696% (active) | -10.5% (active) | 29.2% | -20.5% (active) | -35.2% (active) | -86.5% (active) | -53.2% (active) | -56.1% (active) | – | 14.9% | -84.8% (active) | -54.9% (active) | -28.4% (active) | -11% (active) | -51.5% (active) | 45.5% | –
9 | CCNCCCn1c2c(c3cc(OC)c(OC)cc3c1=O)C(=O)c1cc(OC)cnc1-2 | 19.6% | 62.9% | 16.3% | 13.6% | 39.5% | 14.8% | -7.15% (active) | 13.9% | 22% | -60.9% (active) | 17.1% | 25.3% | -16.1% (active) | 46.5% | -18.2% (active) | – | -8.19% (active) | 64.7% | –
10 | COc1ccc([C@@H]2[C@@H](O)C(=O)N2c2cc(OC)c(OC)c(OC)c2)cc1Cl | 15.2% | 64.3% | 26% | 26% | 44% | 9.68% (active) | -12.4% (active) | 13.4% | 10.5% | 12.8% | – | 30% | 1.75% (active) | 17.5% | 0.0843% (active) | 26.1% | 18.5% | 64.2% | –
11 | COc1cc2c3c(n(CCCNCC4CC4)c(=O)c2cc1OC)-c1cc2c(cc1C3=O)OCO2 | -52.9% (active) | 71.1% | -73.6% (active) | 43.9% | 45.6% | 22.3% | -88% (active) | 31.9% | -72.2% (active) | -70.6% (active) | 66.8% | 42.3% | -95.7% (active) | 40% | 53.2% | 45.7% | -77.7% (active) | 89.7% | –
12 | COc1ccc(-c2oc3cc(O)cc(O)c3c(=O)c2OC)cc1O | 15.7% | 68.8% | 32.7% | -29.9% (active) | 45.2% | -24.1% (active) | -34.6% (active) | 28.3% | 33.2% | 57% | -24.3% (active) | 28.2% | 15.6% | 24.1% | – | – | 36.8% | – | 78.8%
13 | O=C1c2c(c3c4ccc(Br)cc4oc3c3[nH]c4ccccc4c23)C(=O)N1CCO | 35% | 65.4% | 65.1% | 57.1% | 49.2% | 20.8% | 17.1% | 29.8% | 53% | 58.3% | 88.7% | 32.8% | 23.5% | 51.6% | 17.3% | 23.5% | 7.54% (active) | 70.2% | –
14 | CNC(=O)c1cc(Oc2ccc3nc(NC(=O)c4cccc(C(F)(F)F)c4)sc3c2)ccn1 | 101% | 97.2% | 104% | 106% | 98% | 92.6% | 99.4% | 96.6% | 98.1% | 106% | 90.7% | 93.3% | 104% | – | 101% | 85% | 99.3% | 89.8% | 104%
15 | COc1cc2c3c(n(CCCNC4CCC4)c(=O)c2cc1OC)-c1cc2c(cc1C3=O)OCO2 | -73.5% (active) | -46.2% (active) | -65.1% (active) | -74% (active) | 45.6% | 20.4% | -83.5% (active) | -78% (active) | -53% (active) | -64.1% (active) | -67% (active) | -25.2% (active) | -88.9% (active) | -78.7% (active) | 76.8% | 59.1% | -72.8% (active) | 86.7% | –
16 | COc1ccc2c(C3=C(c4c[nH]c5ccccc45)C(=O)N(O)C3=O)coc2c1 | 103% | 94.8% | 78.3% | 105% | 101% | 103% | 93.3% | 94.4% | 92.2% | 95.4% | – | 95.1% | 98% | 81.2% | 94.5% | 80.4% | 52.2% | 110% | –
17 | Cn1cc(-c2nn3cc(-c4cccnc4)nc3s2)c2ccccc21 | 58.3% | 22.5% | 31.7% | 54.3% | 66.7% | 40.7% | 26.5% | 14.5% | 12.5% | 11.2% | 31.4% | 42.6% | 26.6% | 35.8% | 11.1% | 31.1% | 37.9% | 50.7% | –
18 | O=c1cc(-c2ccccc2)nc2sc(-c3c[nH]c4ccc(Br)cc34)nn12 | 103% | 104% | 89.8% | 104% | 102% | 99.8% | 96.3% | 105% | 91.6% | 102% | 108% | 88.4% | 100% | 85.4% | 98.9% | 87.4% | 102% | 93.9% | –
19 | COc1cc2c3c(n(CCCN4CCC[C@H]4C(N)=O)c(=O)c2cc1OC)-c1cc2c(cc1C3=O)OCO2 | 16.2% | 27.5% | 17.3% | 7.89% (active) | 27.6% | 7.46% (active) | -2.78% (active) | 6.29% (active) | 11.9% | 6.94% (active) | 12% | 21.2% | -21.6% (active) | 39.7% | -46.1% (active) | – | -28.3% (active) | 52.1% | –
